Measured values taken from PubChem BioAssay (EPA / NIEHS).
Inconclusive results are not listed. Active and inactive are the calls of the source. Rule for the calls, unless noted: active = hit-call score of the fitted dose curve at least 0.9, where 1 is the maximum; inconclusive = response in the unintended direction; inactive = score below 0.9.

What was measured:
PGR (gene 5241) [1] = target: PGR (gene 5241) (UniProt P06401); test: TOX21_PR_BLA_Followup_Agonist_ratio: Tox21 HEK293 Progesterone Receptor (PR) Agonism Beta-lactamase Follow-Up Assay, Ratio (AID 2283933)
Method in brief: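 Read-out: ratio of cleaved (ch2) to uncleaved (ch1) beta-lactamase substrate fluorescence, gain-of-signal relative to DMSO baseline. Cells: PR-UAS-bla HEK293T, 2% charcoal-stripped FBS; compound exposure 16 hr, 37C; substrate 2 hr, RT.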

PGR (gene 5241) [2] = target: PGR (gene 5241) (UniProt P06401); test: TOX21_PR_BLA_Followup_Antagonist_ratio: Tox21 HEK293 Progesterone Receptor (PR) Antagonism Beta-lactamase Follow-Up Assay, Ratio (AID 2283934)
Method in brief: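 Read-out: blue/green beta-lactamase FRET ratio (cleaved ch2 over uncleaved ch1), fitted relative to DMSO baseline. Cells: PR-UAS-bla HEK293T, GAL4-UAS reporter, stimulated with 1 nM R5020 final; 16 hr compound exposure, 37C.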

[3] = TOX21_PR_BLA_Followup_Agonist_viability: Viability Assessment in the Tox21 HEK293 Progesterone Receptor (PR) Agonism Beta-lactamase Follow-Up Assay (AID 2283935);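 note: signal loss means lower viability so actives are cytotoxic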
Method in brief: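 Luminescent ATP quantitation (CellTiter-Glo, 30 min, room temperature) in the same wells as the beta-lactamase read, on PR-UAS-bla HEK293T cells exposed to compound for 16 hr at 37C in 2% charcoal-stripped serum.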

[4] = TOX21_PR_BLA_Followup_Antagonist_viability: Viability Assessment in the Tox21 HEK293 Progesterone Receptor (PR) Antagonism Beta-lactamase Follow-Up Assay (AID 2283936);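 note: cells exposed to compound with R5020 agonist for 16 h; hits lower the luminescence signal meaning cytotoxicity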
Method in brief: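 PR-UAS-bla HEK293T cells in medium with 2% charcoal-stripped FBS were treated with compounds plus R5020 for 16 hr at 37C. After the beta-lactamase read, CellTiter-Glo was added to the same wells and luminescence read after 30 min at room temperature.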

PGR (gene 5241) [5] = target: PGR (gene 5241) (UniProt P06401); test: TOX21_PR_LUC_Followup_Agonist: Tox21 HEK293 Progesterone Receptor (PR) Agonism Luciferase Follow-Up Assay (AID 2283937; active = hit-call score of the fitted dose curve at least 0.9, where 1 is the maximum; inactive = score below 0.9)
Method in brief: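 Luminescence read-out (ONE-Glo, 30 min at room temperature) of PR-driven luciferase in HEK293-PR-A-luc cells after 16 h compound exposure at 37C; gain of signal fitted relative to DMSO baseline.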

PGR (gene 5241) [6] = target: PGR (gene 5241) (UniProt P06401); test: TOX21_PR_LUC_Followup_Antagonist: Tox21 HEK293 Progesterone Receptor (PR) Antagonism Luciferase Follow-Up Assay (AID 2283938);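 note: curve fitted upward as signal gain over DMSO baseline despite antagonist label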
Method in brief: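 A follow-up to the PR bla screen using HEK293-PR-A-luc cells, multiplexed with cell viability to flag cytotoxicity. Reporter luminescence after 16 h compound exposure was analysed relative to DMSO.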

[7] = TOX21_PR_LUC_Followup_Antagonist_viability: Viability Assessment in the Tox21 HEK293 Progesterone Receptor (PR) Antagonism Luciferase Follow-Up Assay (AID 2283940)
Method in brief: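 Read-out: CellTiter-Glo ATP luminescence, loss of signal taken as reduced viability. Cells: HEK293-PR-A-luc, 3,000/well, 5 h settling, then 16 h compound exposure at 37C, 0% CO2.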

[8] = TOX21_PR_LUC_Followup_Agonist_viability: Viability Assessment in the Tox21 HEK293 Progesterone Receptor (PR) Agonism Luciferase Follow-Up Assay (AID 2283941);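 note: loss of signal means cytotoxicity so actives lower viability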
Method in brief: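 Cytotoxicity counter-screen: ATP content by CellTiter-Glo luminescence, loss of signal = reduced viability. HEK293-PR-A-luc, 3,000 cells/well, compound exposure 16 h, 37C.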

[9] = target: T1, Thyroid hormone receptor alpha (Rattus norvegicus) + Thyroid hormone receptor beta (Rattus norvegicus) (UniProt P18113+P63059); test: TOX21_TR_LUC_GH3_Antagonist_Followup: Tox21 GH3 Thyroid Hormone Receptor Antagonism Luciferase Follow-Up Assay (AID 2283942)
Method in brief: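 In a GH3 luciferase reporter line, test chemicals spanning 92 uM to 5nM final are co-incubated 24 h with 1.0 nM T3. Activity is expressed as relative luminescence units and analysed relative to DMSO.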

THRA (gene 7067) [10] = target: THRA (gene 7067) (UniProt P10827); test: TOX21_TRA_COA_Antagonist_Followup_ratio: Tox21 Thyroid Hormone Receptor alpha Antagonism through Coactivator Recruitment Follow-Up Assay, Ratio (AID 2283953)
Method in brief: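 We measured antagonism of T3-type coactivator recruitment using a TR-FRET ratio (emission 520 and 495 nm) between a Tb-labelled anti-GST antibody on TRα LBD (2.5 nM) and SRC-2 peptide (200 nM). Activity was scaled between DMSO and T3 wells.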

[11] = TOX21_TRB_BLA_Antagonist_Followup_viability: Viability Assessment in the Tox21 Thyroid Hormone Receptor beta Antagonism Beta-lactamase (BLA) Follow-Up Assay (AID 2283961)
Method in brief: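 Cytotoxicity is measured in parallel with the antagonist-mode TRβ beta-lactamase screen, using ATP-coupled luciferase luminescence. Engineered HEK293T cells are treated for 18 h with 11-point compound series in triplicate.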

THRB (gene 7068) [12] = target: THRB (gene 7068) (UniProt P10828); test: TOX21_TRB_COA_Antagonist_Followup_ratio: Tox21 Thyroid Hormone Receptor beta Antagonism through Coactivator Recruitment Follow-Up Assay, Ratio (AID 2283967)
Method in brief: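 Coactivator (SRC-2) recruitment to purified GST-TRβ ligand-binding domain is monitored by terbium-to-fluorescein energy transfer, emission ratio 520:495 nm. DMSO wells define 0% and T3 wells 100% activity.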

[13] = target: Retinoic acid receptor RXR-alpha (Homo sapiens) (UniProt P19793); test: TOX21_TR_RXR_BLA_Antagonist_Followup_ratio: Tox21 Thyroid Hormone Receptor beta Retinoid X Receptor alpha (RXRa) Antagonism Beta-lactamase (BLA) Follow-Up Assay, Ratio (AID 2283972)
Method in brief: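 Antagonist mode used GAL4 UAS-driven beta-lactamase in HEK293T cells expressing RXRa, treated for 16 h with compound concentration series. Activity was taken from the blue/green (460:530 nm) ratio of cleaved to uncleaved substrate.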

[14] = TOX21_TR_RXR_BLA_Antagonist_Followup_viability: Viability Assessment in the Tox21 Thyroid Hormone Receptor beta Retinoid X Receptor alpha (RXRa) Antagonism Beta-lactamase (BLA) Follow-Up Assay (AID 2283979)
Method in brief: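 RXRa-UAS-bla HEK293T cells seeded 2,500/well in phenol red-free DMEM with 2% charcoal-stripped FBS, attached 5 h, then exposed to compounds at 11 concentrations in triplicate for 16 h at 37C/5% CO2. Viability read by CellTiter-Glo ATP luminescence; bidirectional fit versus DMSO.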

[15] = CCTE_Harrill_HTTr_Viability_MCF7: CCTE's 6-hour Cell Viability Assessment for the High-Throughput Transcriptomics (HTTr) Platform, in MCF-7 cells cultured in DMEM + 10% fetal bovine serum, Harrill Lab (AID 2284010; active = hit-call score of the fitted dose curve at least 0.9, where 1 is the maximum; inactive = score below 0.9)
Method in brief: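 PI exclusion, high-content imaging; 8-pt dilution series, 6 h exposure; bidirectional fit vs DMSO (neg. ctrl/baseline); gain of signal = loss of membrane integrity.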

[16] = CCTE_Harrill_HTTr_Apoptosis_MCF7: CCTE's 6-hour Apoptosis Assessment for the High-Throughput Transcriptomics (HTTr) Platform, in MCF-7 cells cultured in DMEM + 10% fetal bovine serum, Harrill Lab (AID 2284011; active = hit-call score of the fitted dose curve at least 0.9, where 1 is the maximum; inactive = score below 0.9)
Method in brief: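 Cells are dosed with test chemicals at eight concentrations and imaged 6 hours later for caspase-3/7 activity using a green fluorogenic detection reagent. Activity is fitted in both directions against DMSO controls.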

[17] = CCTE_Harrill_HTTr_CellCount_MCF7: CCTE's Cell Proliferation Assessment for the High-Throughput Transcriptomics (HTTr) Platform, Harrill Lab (AID 2284012);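 note: count of Hoechst-stained nuclei per well by high-content imaging in MCF-7 cells; cells exposed to compound for six hours; intended direction is loss of nuclei count meaning fewer cells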
Method in brief: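 Readout: Hoechst nuclear count by high-content imaging. MCF-7, 8-point dilution series, 6 h exposure. Bidirectional fit vs DMSO baseline.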

[18] = target: T1, Thyroid hormone receptor alpha (Rattus norvegicus) + Thyroid hormone receptor beta (Rattus norvegicus); test: TOX21_TR_LUC_GH3_Agonist_Followup: Tox21 GH3 Thyroid Hormone Receptor Agonism Luciferase Follow-Up Assay (AID 2283939)
Method in brief: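 Agonist-mode confirmatory run: 15 concentrations (5 nM to 92 uM final) on GH3 rat pituitary cells, 24 h at 37C/5% CO2, T3 as positive control. Luminescence read with ONE-Glo after 30 min.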

THRA (gene 7067) [19] = target: THRA (gene 7067) (UniProt P10827); test: TOX21_TRA_COA_Agonist_Followup_ratio: Tox21 Thyroid Hormone Receptor alpha Agonism through Coactivator Recruitment Follow-Up Assay, Ratio (AID 2283948; active = hit-call score of the fitted dose curve at least 0.9, where 1 is the maximum; inactive = score below 0.9)
Method in brief: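 First, compound was incubated with 2.5 nM GST-TRα LBD in 0.10% BSA. Next, 200 nM fluorescein-SRC-2 and 2 nM Tb-anti-GST antibody were added. Finally, the 520:495 nm ratio was normalized to DMSO and T3 controls.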

THRB (gene 7068) [20] = target: THRB (gene 7068) (UniProt P10828); test: TOX21_TRB_COA_Agonist_Followup_ratio: Tox21 Thyroid Hormone Receptor beta Agonism through Coactivator Recruitment Follow-Up Assay, Ratio (AID 2283963; active = hit-call score of the fitted dose curve at least 0.9, where 1 is the maximum; inactive = score below 0.9)
Method in brief: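 First, the GST-fused TRβ ligand-binding domain (5.0 nM) was incubated with test compound in 0.10% BSA. Next, fluorescein-tagged SRC-2 peptide (200 nM) and terbium anti-GST antibody (2 nM) were added. Finally, TR-FRET emission ratios were normalized against DMSO and T3 controls.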

[21] = target: Retinoic acid receptor RXR-alpha (Homo sapiens) (UniProt P19793); test: TOX21_TR_RXR_BLA_Agonist_Followup_ratio: Tox21 Thyroid Hormone Receptor beta Retinoid X Receptor alpha (RXRa) Agonism Beta-lactamase (BLA) Follow-Up Assay, Ratio (AID 2283968)
Method in brief: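 Read-out: blue/green (460:530 nm) FRET ratio from cleaved vs uncleaved CCF4 substrate, fitted for gain of signal relative to DMSO. Cells: HEK293T with RXRa-UAS-bla reporter; 16 h compound exposure, 11 concentrations, triplicate.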

[22] = TOX21_TR_RXR_BLA_Agonist_Followup_viability: Viability Assessment in the Tox21 Thyroid Hormone Receptor beta Retinoid X Receptor alpha (RXRa) Agonism Beta-lactamase (BLA) Follow-Up Assay (AID 2283970)
Method in brief: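 CellTiter-Glo ATP quantitation as viability read-out in RXRa-bla HEK293T cells (2,500/well, charcoal-stripped 2% FBS medium), 16h compound incubation at 37C. Loss of signal versus DMSO taken as cytotoxicity, analyzed by bidirectional curve fitting.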

Measured: AC50

Chain of Retinoic acid receptor RXR-alpha (Homo sapiens) (P19793 whole entry, looked up, the tested form may be a part): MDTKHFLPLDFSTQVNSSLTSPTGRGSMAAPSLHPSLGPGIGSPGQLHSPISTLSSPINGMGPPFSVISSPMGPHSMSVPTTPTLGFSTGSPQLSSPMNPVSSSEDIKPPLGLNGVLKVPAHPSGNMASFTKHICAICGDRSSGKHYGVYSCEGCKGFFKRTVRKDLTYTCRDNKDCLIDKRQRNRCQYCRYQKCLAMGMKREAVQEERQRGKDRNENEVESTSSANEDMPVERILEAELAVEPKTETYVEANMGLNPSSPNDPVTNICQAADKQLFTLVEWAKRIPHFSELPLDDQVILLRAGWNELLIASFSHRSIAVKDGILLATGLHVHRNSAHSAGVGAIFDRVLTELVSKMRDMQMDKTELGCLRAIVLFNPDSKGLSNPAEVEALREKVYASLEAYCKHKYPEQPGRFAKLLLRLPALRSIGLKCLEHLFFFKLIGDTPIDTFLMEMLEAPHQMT
Chain of THRB (gene 7068) (P10828 whole entry, looked up, the tested form may be a part): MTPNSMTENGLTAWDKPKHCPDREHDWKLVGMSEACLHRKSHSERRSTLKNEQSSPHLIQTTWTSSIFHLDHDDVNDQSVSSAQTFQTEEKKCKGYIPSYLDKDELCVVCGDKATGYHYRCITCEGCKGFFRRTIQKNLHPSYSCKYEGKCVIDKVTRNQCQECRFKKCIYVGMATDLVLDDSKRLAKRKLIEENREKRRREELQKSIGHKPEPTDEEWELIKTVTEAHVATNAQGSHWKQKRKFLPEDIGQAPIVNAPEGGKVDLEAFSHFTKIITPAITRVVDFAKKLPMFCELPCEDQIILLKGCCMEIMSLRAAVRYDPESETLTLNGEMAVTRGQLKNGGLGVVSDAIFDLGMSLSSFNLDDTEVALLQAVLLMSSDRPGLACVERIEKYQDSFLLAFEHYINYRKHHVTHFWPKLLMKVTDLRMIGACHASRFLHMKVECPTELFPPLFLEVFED
Chain of PGR (gene 5241) (P06401 whole entry, looked up, the tested form may be a part): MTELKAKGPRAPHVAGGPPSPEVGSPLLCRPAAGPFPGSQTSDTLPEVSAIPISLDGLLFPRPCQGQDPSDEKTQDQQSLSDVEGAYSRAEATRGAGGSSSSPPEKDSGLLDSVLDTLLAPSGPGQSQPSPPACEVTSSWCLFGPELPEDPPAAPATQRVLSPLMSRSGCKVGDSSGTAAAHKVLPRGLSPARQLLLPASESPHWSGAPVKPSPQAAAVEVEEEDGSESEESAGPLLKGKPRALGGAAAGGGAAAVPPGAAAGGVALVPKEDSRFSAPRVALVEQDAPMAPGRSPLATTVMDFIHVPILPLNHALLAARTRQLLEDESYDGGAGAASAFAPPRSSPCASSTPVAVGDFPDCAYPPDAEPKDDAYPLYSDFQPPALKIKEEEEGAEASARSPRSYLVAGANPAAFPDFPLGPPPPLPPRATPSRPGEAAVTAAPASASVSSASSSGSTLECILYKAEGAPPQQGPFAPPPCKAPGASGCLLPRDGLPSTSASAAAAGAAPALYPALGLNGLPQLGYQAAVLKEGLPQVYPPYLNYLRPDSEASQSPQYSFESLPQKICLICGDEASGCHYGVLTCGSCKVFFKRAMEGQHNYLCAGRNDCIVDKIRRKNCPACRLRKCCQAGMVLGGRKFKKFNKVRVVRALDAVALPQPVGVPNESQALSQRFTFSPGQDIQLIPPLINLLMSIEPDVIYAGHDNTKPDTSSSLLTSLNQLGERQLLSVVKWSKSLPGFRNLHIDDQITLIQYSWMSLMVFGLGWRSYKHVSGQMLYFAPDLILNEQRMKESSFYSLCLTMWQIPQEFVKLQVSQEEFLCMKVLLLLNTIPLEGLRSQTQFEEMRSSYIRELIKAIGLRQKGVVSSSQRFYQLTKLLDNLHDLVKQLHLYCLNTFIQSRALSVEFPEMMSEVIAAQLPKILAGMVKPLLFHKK
Chain of THRA (gene 7067) (P10827 whole entry, looked up, the tested form may be a part): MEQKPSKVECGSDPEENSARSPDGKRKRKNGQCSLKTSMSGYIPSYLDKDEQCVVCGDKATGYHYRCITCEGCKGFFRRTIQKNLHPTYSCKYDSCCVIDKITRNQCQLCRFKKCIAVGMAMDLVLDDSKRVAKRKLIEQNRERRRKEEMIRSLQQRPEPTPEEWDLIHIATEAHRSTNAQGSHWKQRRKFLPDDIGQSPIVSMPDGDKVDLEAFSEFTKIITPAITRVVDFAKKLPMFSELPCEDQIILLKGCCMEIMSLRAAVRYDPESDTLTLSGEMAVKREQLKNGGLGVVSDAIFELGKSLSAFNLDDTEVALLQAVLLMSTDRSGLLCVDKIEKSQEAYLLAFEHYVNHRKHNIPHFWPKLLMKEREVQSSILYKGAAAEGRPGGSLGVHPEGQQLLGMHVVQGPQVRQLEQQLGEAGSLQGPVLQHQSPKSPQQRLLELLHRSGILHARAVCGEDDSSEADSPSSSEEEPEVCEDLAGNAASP
T1 sequence (P63059 whole entry, looked up): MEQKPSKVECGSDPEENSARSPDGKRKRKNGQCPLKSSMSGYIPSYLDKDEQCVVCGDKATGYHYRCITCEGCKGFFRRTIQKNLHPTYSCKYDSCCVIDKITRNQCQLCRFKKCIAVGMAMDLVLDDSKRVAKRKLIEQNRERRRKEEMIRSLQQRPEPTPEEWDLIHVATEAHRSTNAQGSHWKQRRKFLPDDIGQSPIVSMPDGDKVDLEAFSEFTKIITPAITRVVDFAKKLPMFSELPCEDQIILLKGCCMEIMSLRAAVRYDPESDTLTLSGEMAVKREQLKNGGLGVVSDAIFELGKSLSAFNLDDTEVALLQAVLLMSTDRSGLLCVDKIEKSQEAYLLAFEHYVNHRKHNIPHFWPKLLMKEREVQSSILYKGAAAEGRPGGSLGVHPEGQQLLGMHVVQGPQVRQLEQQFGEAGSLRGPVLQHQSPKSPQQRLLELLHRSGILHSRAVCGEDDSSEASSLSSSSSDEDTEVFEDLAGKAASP
T1 sequence (P18113 whole entry, looked up): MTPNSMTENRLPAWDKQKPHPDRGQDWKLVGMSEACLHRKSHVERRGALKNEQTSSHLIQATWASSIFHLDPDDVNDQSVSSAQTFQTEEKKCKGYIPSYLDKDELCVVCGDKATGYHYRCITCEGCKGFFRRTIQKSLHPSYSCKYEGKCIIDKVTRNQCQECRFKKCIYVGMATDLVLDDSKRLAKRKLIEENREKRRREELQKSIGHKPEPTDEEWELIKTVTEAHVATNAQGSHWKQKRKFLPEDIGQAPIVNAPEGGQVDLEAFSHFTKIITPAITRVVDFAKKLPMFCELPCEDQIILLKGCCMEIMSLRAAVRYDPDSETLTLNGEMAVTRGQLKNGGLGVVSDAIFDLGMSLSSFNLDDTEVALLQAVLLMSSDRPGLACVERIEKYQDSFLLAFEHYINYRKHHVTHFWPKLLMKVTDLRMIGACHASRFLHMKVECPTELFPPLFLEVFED

CCN(CC)CC(=O)OCC(=O)[C@@]1(O)CC[C@H]2[C@@H]3CCC4=CC(=O)CC[C@]4(C)[C@H]3[C@@H](O)C[C@@]21C
inactive: PGR (gene 5241) [1] | PGR (gene 5241) [2] | [3] | [4] | PGR (gene 5241) [6] | [7] | [8]
active: PGR (gene 5241) [5] 1470 nM

COC(=O)Nc1nc2ccc(S(=O)c3ccccc3)cc2[nH]1 (centres undefined)
inactive: [9] | THRA (gene 7067) [10] | [11] | THRB (gene 7068) [12] | [13] | [14] | [15] | [16] | [17]

O=C(O)c1cccnc1Nc1cccc(C(F)(F)F)c1
inactive: [9] | THRA (gene 7067) [10] | [11] | THRB (gene 7068) [12] | [13] | [14]

CCCCCCC[N+](CC)(CC)CCCCc1ccc(Cl)cc1
inactive: [9] | THRA (gene 7067) [10] | THRB (gene 7068) [12] | [13] | [14]

C=C(NC(=O)C(=C)NC(=O)c1csc(C2=NC3c4csc(n4)C4NC(=O)c5csc(n5)C(C(C)(O)C(C)O)NC(=O)C5CSC(=N5)/C(=C/C)NC(=O)C(C(C)O)NC(=O)c5csc(n5)C3(CC2)NC(=O)C(C)NC(=O)C(=C)NC(=O)C(C)NC(=O)C(C(C)CC)NC2C=Cc3c(C(C)O)cc(nc3C2O)C(=O)OC4C)n1)C(N)=O (centres undefined)
inactive: THRA (gene 7067) [19] | THRB (gene 7068) [20] | [21] | [22]
active: [18] 2470 nM

CCCC(=O)O[C@]1(C(=O)CO)CC[C@H]2[C@@H]3CCC4=CC(=O)CC[C@]4(C)[C@H]3[C@@H](O)C[C@@]21C
inactive: [3] | PGR (gene 5241) [6]

Clc1ccccc1CN1CCc2sccc2C1
inactive: [3] | [4] | [7] | [8]
